Compounds without any hit were thinned out: in the full panel of roughly 83,000, 20% have a hit.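 Method: cells in 96-well plates; compound added at one concentration; 48 h incubation; percent growth measured; values under 10 scored active.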 A number with no mark means an inactive call. The source made the active and inactive calls.
Assays:
Test in all cases: NCI-60 one-dose screen, 48 h (100 = growth as untreated, 0 = no growth, -100 = all killed)
Conditions in all cases: 10 µM unless noted
EKVX NSCLC = test system: EKVX NSCLC
SN12C renal = test system: SN12C renal
UO-31 renal = test system: UO-31 renal
TK-10 renal = test system: TK-10 renal
ACHN renal = test system: ACHN renal
CAKI-1 renal = test system: CAKI-1 renal
MOLT-4 leukemia = test system: MOLT-4 leukemia
SR leukemia = test system: SR leukemia
A498 renal = test system: A498 renal
CCRF-CEM leukemia = test system: CCRF-CEM leukemia

| Structure (SMILES) | growth (EKVX NSCLC) | growth (SN12C renal) | growth (UO-31 renal) | growth (TK-10 renal) [%] | growth (ACHN renal) | growth (CAKI-1 renal) | growth (MOLT-4 leukemia) | growth (SR leukemia) | growth (A498 renal) | growth (CCRF-CEM leukemia) |
| --- | --- | --- | --- | --- | --- | --- | --- | --- | --- | --- |
| Cc1cc2nc3c4cc(Cl)ccc4n(CC(=O)NCCN(C)C)c3nc2cc1C | 73.8% | 79.8% | -83.6% (active) | 161 | -47.4% (active) | 53.9% | -19.4% (active) | -38% (active) | – | – |
| Nc1cc(-c2c[nH]c3ccc(Cl)cc23)nc2cc(-c3c[nH]c4ccc(Cl)cc34)nn12 | 54.4% | 70.8% | 61.3% | – | 24.3% | 35.6% | 33.3% | 10.1% | 32.2% | 42% |
| Clc1ccc2c(NCCCN3CCOCC3)c3oc4ccc(Cl)cc4c3nc2c1 | 65.3% | 40% | 32.2% | – | 12.1% | 21.6% | 15.4% | 1.24% (active) | 49.7% | 48.9% |
| C/C(=N\NC(N)=O)c1c(O)sc(=O)[nH]c1=O | 95.8% | 97.1% | 87.1% | 110 | 101% | 96.9% | 109% | 114% | – | – |
| O=C(CCCN1C(=O)/C(=C/c2ccccc2F)SC1=S)N1CCOCC1 | 89.5% | 87.6% | 72.2% | – | 78.1% | 89.2% | 91.3% | 68% | 82.8% | 71.6% |
| OC1CCN(CCCOc2c3ccccc3nc3c2oc2ccc(Cl)cc23)CC1 | 14.8% | 18.8% | 12.8% | – | 5.57% (active) | 12.8% | 9.39% (active) | 8.25% (active) | -8.33% (active) | 19.2% |
| Cc1ccc(C(=O)Nc2cccc(C(F)(F)F)c2)cc1Nc1nc(-c2cnccn2)nc2c1cnn2C | 77.3% | 64.7% | 37.8% | – | 53% | 48.9% | 43.1% | 39.5% | 53.9% | 78.2% |
| CCOC(=O)c1c(Nc2ccccc2)nn2c(N)c(C#N)c(-c3ccc(Cl)cc3)nc12 | 68.9% | 53.1% | 93.8% | – | 42.1% | 31.5% | 87.5% | 86.9% | 63.3% | 83% |
| O=C(CCN1C(=O)/C(=C/c2ccccc2F)SC1=S)N1CCOCC1 | 86.8% | 73.9% | 67.6% | – | 62.2% | 84.7% | 89.9% | 46.7% | 111% | 53.3% |
| O=C(CN1C(=O)/C(=C/c2ccccc2)SC1=S)N1CCOCC1 | 96.3% | 94.7% | 71.4% | – | 77.9% | 93.7% | 99.1% | 85.8% | 112% | 88% |
| Cc1cc(C(=O)Nc2sc3c(c2C(N)=O)CCC(=O)C3)ccc1OCCN1CCCCC1 | 107% | 92.5% | 94.8% | – | 91.1% | 98.3% | 51.9% | 81.6% | 120% | 77.1% |
| Cc1cccc2sc(/N=C(\N)C(Br)Br)nc12 | 19.9% | 18.2% | 30.6% | – | -13.5% (active) | 3.85% (active) | 2.63% (active) | -23.6% (active) | 38.7% | 1.81% (active) |
| Nc1ncc(-c2ccc3ncnc(N4CCc5cc(F)c(Cl)cc54)c3c2)cc1CO | -15.8% (active) | 14.7% | 6.11% (active) | – | 5.95% (active) | 2.97% (active) | -14.6% (active) | -6.6% (active) | -64% (active) | 6.14% (active) |
| Clc1ccc2oc3c(NCCCn4ccnc4)c4ccccc4nc3c2c1 | 73.8% | 38.4% | 30% | – | 9.12% (active) | 30.6% | 7.69% (active) | -5.22% (active) | 14.3% | 19.4% |
| CS(=O)(=O)c1ccc(-c2nc3ccccn3c2/C=N/Nc2nc(-c3ccc(Cl)cc3)cs2)cc1 | 96.8% | 102% | 76.2% | – | 101% | 91.8% | 82% | 95.1% | 79.9% | 85.6% |
| CC(=O)Oc1ccccc1C(=O)Nc1cc(C(C)C)ccc1C | 10.5% | 8.31% (active) | -0.422% (active) | – | 10.1% | 6.69% (active) | 4.63% (active) | -28.1% (active) | -29.4% (active) | 14.6% |
| CC(C)(C)OC(=O)N1C(=O)c2c(c3c4ccccc4[nH]c3c3ccc4ccccc4c23)C1=O | 67.7% | 52.6% | 40.4% | – | 34.5% | 26% | 38.2% | 23% | -2.67% (active) | 44.4% |
| CN(C)CCCNc1c2ccccc2nc2c1oc1ccc(Cl)cc12 | 43.5% | 26.6% | 39.5% | – | 17.5% | 21.4% | 3.74% (active) | -30.8% (active) | 7.63% (active) | 24.1% |
| Cc1nc(-c2cc3ccccc3oc2=O)ccc1C(=O)/C=C/c1ccccn1 | 84.3% | 47.5% | 58% | – | 58.7% | 60.6% | 27.1% | -12.6% (active) | 89.2% | 6.22% (active) |
| CC(=O)Oc1ccccc1C(=O)Nc1ccc(C(=O)/C=C/c2ccncc2)cc1 | 71.7% | 33.5% | 44.4% | – | 0.759% (active) | 62.6% | 23.1% | -15.2% (active) | 100% | 10.2% |
| C#C[C@]1(O)CC[C@H]2[C@@H]3CC=C4c5sc(Nc6ccc(Cl)cn6)nc5CC[C@]4(C)[C@H]3CC[C@@]21C | 42.3% | 79.5% | 40% | – | 53.6% | 29.1% | 2.85% (active) | 7.04% (active) | -6.58% (active) | 15.1% |
| CCN(CC)c1ccc(C=O)c(OCc2cn(CC(=O)Nc3ccc(Cl)cc3)nn2)c1 | 82.8% | 63.5% | -58.2% (active) | – | 24.3% | 57.5% | 51.9% | 47% | 89.2% | 72.7% |
| N#Cc1nc(-c2ccccc2)oc1S(=O)(=O)N1CCN(CCc2ccccn2)CC1 | 89% | 77.2% | -42.3% (active) | – | -95.4% (active) | 54.3% | 0.215% (active) | -19.2% (active) | 112% | 1.54% (active) |
| CN(C)CCCOc1c2ccccc2nc2c1oc1ccc(Cl)cc12 | 12.4% | 12.4% | 4.84% (active) | – | 1.64% (active) | -6.35% (active) | -1.53% (active) | -26.7% (active) | -6.15% (active) | 16.8% |
| Cc1cccc2sc(/N=C(\N)C(Cl)(Cl)Cl)nc12 | 71% | 110% | 90.5% | – | 98.4% | 85.3% | 103% | 100% | 92.7% | 107% |
| O=C(CSc1nnc(-c2ccc3nc(-c4ccc(Cl)cc4)[nH]c3c2)o1)Nc1ccc(C(=O)/C=C/c2ccc(Cl)cc2)cc1 | 93.8% | 84.9% | 75.3% | – | 98.1% | 83.6% | 77.8% | 49.7% | 90.1% | 86.4% |
| O=C(CN1CCOCC1)NNc1ncnc2ccccc12 | 85.7% | 89.4% | 71.5% | – | -91% (active) | 93.9% | 74.6% | 68.3% | 111% | 13.8% |
| CC(=O)Oc1ccccc1C(=O)Nc1ccc(C(=O)/C=C/c2cccs2)cc1 | 103% | 104% | 105% | – | 112% | 96.2% | 104% | 93.9% | 80.7% | 99.7% |
| NC(=O)c1cc(-c2ccc3ncnc(N4CCc5cc(F)c(Cl)cc54)c3c2)cnc1N | 13.6% | 23.4% | 22.3% | – | 23.1% | 19.9% | -11.8% (active) | 18.5% | -68.3% (active) | 21% |
